Assay results published in PubChem BioAssay AID1159580 (chemical genetic matrix, 2015).
Among all 5,500 compounds or so, about 2,000 (36%) were called active. About 18% were inconclusive and are not listed. This is one part of the list. Values without a mark were called inactive. Rule as the data show it: active = normalized growth mostly below about 0.91 (no sharp cut-off); inconclusive = no clear call, values can overlap the other calls; inactive = mostly above about 0.92.

Assay: chemical genetic growth profiling, strain panel (AID 1159580);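 also: tested at 20 µM; growth read once vehicle control cultures reached saturation at 30 °C; 1 = growth at the plate median or of vehicle wells; lower values mean less growth of the strain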
Details: S. cerevisiae deletion strains, growth OD

For N#Cc1cc(I)c(C#N)c(I)c1, the normalized growth (locus YAL013W, strain DEP1, hits give low values) was 0.765 (active), the normalized growth (locus YBR229C, strain ROT2, hits give low values) was 0.771 (active) and the normalized growth (locus YDL101C, strain DUN1, hits give low values) was 0.72 (active). The normalized growth (locus YDL134C, strain PPH21, hits give low values) was 0.978, the normalized growth (locus YDR150W, strain NUM1, hits give low values) was 0.782 (active) and the normalized growth (locus YEL061C, strain CIN8, hits give low values) was 0.981. The normalized growth (locus YGR078C, strain PAC10, hits give low values) was 0.693 (active), the normalized growth (locus YHR030C, strain SLT2, hits give low values) was 0.988 and the normalized growth (locus YHR087W, strain rtc3, hits give low values) was 0.737 (active). For the same compound, the normalized growth (locus YJR043C, strain POL32, hits give low values) was 0.777 (active), the normalized growth (locus YJR075W, strain HOC1, hits give low values) was 0.693 (active) and the normalized growth (locus YKL190W, strain CNB1, hits give low values) was 0.973. The normalized growth (locus YLR039C, strain RIC1, hits give low values) was 0.905, the normalized growth (locus YLR058C, strain SHM2 (second series), hits give low values) was 0.733 (active) and the normalized growth (locus YLR085C, strain ARP6, hits give low values) was 0.949. The normalized growth (locus YLR262C, strain YPT6, hits give low values) was 0.94, the normalized growth (locus YML094W, strain GIM5, hits give low values) was 0.98 and the normalized growth (locus YMR219W, strain ESC1, hits give low values) was 0.786 (active). The normalized growth (locus YMR263W, strain SAP30, hits give low values) was 0.775 (active), the normalized growth (locus YMR307W, strain GAS1, hits give low values) was 0.961 and the normalized growth (locus YNL153C, strain GIM3, hits give low values) was 0.746 (active). For the same compound, the normalized growth (locus YNL298W, strain CLA4 (second series), hits give low values) was 0.937, the normalized growth (locus YNL322C, strain KRE1, hits give low values) was 0.75 (active) and the normalized growth (locus YNR030W, strain Alg12, hits give low values) was 0.949. For the same compound, the normalized growth (locus YPL055C, strain LGE1, hits give low values) was 0.643 (active), the normalized growth (locus YPL241C, strain CIN2, hits give low values) was 0.979 and the normalized growth (locus YPR135W, strain CTF4, hits give low values) was 1.01.

Compound CC(=CC1CCC(C)C2C1=C(C)CC2O)C(=O)O (stereo not drawn) has a normalized growth (locus YAL021C, strain ccr4, hits give low values) of 1.01, a normalized growth (locus YAL026C, strain drs2, hits give low values) of 1.04 and a normalized growth (locus YAL030W, strain snc1, hits give low values) of 1.01. For the same compound, the normalized growth (locus YBL061C, strain skt5, hits give low values) was 1.02, the normalized growth (locus YBR009C, strain hhf1, hits give low values) was 1.01 and the normalized growth (locus YBR023C, strain chs3, hits give low values) was 1.02. The normalized growth (locus YBR171W, strain sec66, hits give low values) was 1.02, the normalized growth (locus YBR231C, strain swc5, hits give low values) was 1.02 and the normalized growth (locus YBR279W, strain paf1, hits give low values) was 1.02. For the same compound, the normalized growth (locus YCL011C, strain gbp2, hits give low values) was 1.02, the normalized growth (locus YCL016C, strain dcc1, hits give low values) was 1.01 and the normalized growth (locus YCL061C, strain MRC1, hits give low values) was 1.02. The normalized growth (locus YCL069W, strain vba3, hits give low values) was 1.01, the normalized growth (locus YCR088W, strain abp1, hits give low values) was 1.01 and the normalized growth (locus YDL005C, strain med2, hits give low values) was 1.03. It also gave a normalized growth (locus YDL040C, strain nat1, hits give low values) of 1.01, a normalized growth (locus YDR001C, strain nth1, hits give low values) of 1.01 and a normalized growth (locus YDR069C, strain doa4, hits give low values) of 1. It also gave a normalized growth (locus YDR137W, strain rgp1, hits give low values) of 1.04, a normalized growth (locus YDR159W, strain sac3, hits give low values) of 1.04 and a normalized growth (locus YDR195W, strain ref2) of 1.02. It also gave a normalized growth (locus YDR297W, strain sur2, hits give low values) of 1.02, a normalized growth (locus YDR334W, strain swr1, hits give low values) of 1.02 and a normalized growth (locus YDR335W, strain msn5, hits give low values) of 1.02. The normalized growth (locus YDR392W, strain spt3, hits give low values) was 0.944, the normalized growth (locus YEL003W, strain gim4, hits give low values) was 1.02 and the normalized growth (locus YEL037C, strain rad23, hits give low values) was 1.01. For the same compound, the normalized growth (locus YEL061C, strain CIN8 (second series), hits give low values) was 1.02, the normalized growth (locus YER015W, strain faa2, hits give low values) was 1.03 and the normalized growth (locus YER016W, strain bim1, hits give low values) was 1.02. For the same compound, the normalized growth (locus YER111C, strain swi4, hits give low values) was 1.01, the normalized growth (locus YER155C, strain BEM2 (second series), hits give low values) was 1.03 and the normalized growth (locus YFR010W, strain ubp6, hits give low values) was 1.03. It also gave a normalized growth (locus YGL167C, strain pmr1, hits give low values) of 1.01, a normalized growth (locus YGL173C, strain kem1, hits give low values) of 1.03 and a normalized growth (locus YGL227W, strain vid30, hits give low values) of 1.01. For the same compound, the normalized growth (locus YGL240W, strain doc1, hits give low values) was 1.02, the normalized growth (locus YGL253W, strain hxk2, hits give low values) was 1.03 and the normalized growth (locus YHR013C, strain ard1, hits give low values) was 1.03. For the same compound, the normalized growth (locus YHR027C, strain rpn1, hits give low values) was 1.04, the normalized growth (locus YHR142W, strain chs7, hits give low values) was 1.02 and the normalized growth (locus YJL092W, strain hpr5, hits give low values) was 1.02. The normalized growth (locus YJL095W, strain BCK1 (second series), hits give low values) was 1.02, the normalized growth (locus YJL115W, strain asf1, hits give low values) was 1.02 and the normalized growth (locus YJL129C, strain trk1, hits give low values) was 1.04. The normalized growth (locus YJL154C, strain vps35, hits give low values) was 1.01, the normalized growth (locus YJL164C, strain tpk1, hits give low values) was 1.01 and the normalized growth (locus YJL166W, strain qcr8, hits give low values) was 1.02. The normalized growth (locus YKL160W, strain elf1, hits give low values) was 1, the normalized growth (locus YKR026C, strain gcn3, hits give low values) was 1.01 and the normalized growth (locus YKR091W, strain srl3, hits give low values) was 1.02. The normalized growth (locus YLL001W, strain dnm1, hits give low values) was 1.03, the normalized growth (locus YLL026W, hits give low values) was 1.03 and the normalized growth (locus YLL041C, strain sdh2, hits give low values) was 1.01. For the same compound, the normalized growth (locus YLR027C, strain aat2, hits give low values) was 1.02, the normalized growth (locus YLR221C, strain rsa3, hits give low values) was 1.01 and the normalized growth (locus YLR258W, strain gsy2, hits give low values) was 1.01. It also gave a normalized growth (locus YLR262C, strain YPT6 (second series), hits give low values) of 1.02, a normalized growth (locus YLR320W, strain mms22, hits give low values) of 1.02 and a normalized growth (locus YLR342W, strain FKS1, hits give low values) of 1.02. It also gave a normalized growth (locus YLR357W, strain rsc2, hits give low values) of 0.995, a normalized growth (locus YLR370C, strain arc18, hits give low values) of 0.997 and a normalized growth (locus YLR384C, strain iki3, hits give low values) of 1.02. For the same compound, the normalized growth (locus YML120C, strain ndi1, hits give low values) was 1.02, the normalized growth (locus YMR058W, strain fet3, hits give low values) was 1.03 and the normalized growth (locus YMR125W, strain sto1, hits give low values) was 0.987. The normalized growth (locus YMR129W, hits give low values) was 1.02, the normalized growth (locus YMR205C, strain PFK2, hits give low values) was 1.02 and the normalized growth (locus YMR231W, strain pep5, hits give low values) was 1.02. For the same compound, the normalized growth (locus YNL071W, strain lat1, hits give low values) was 1.03, the normalized growth (locus YNL209W, strain ssb2, hits give low values) was 1.03 and the normalized growth (locus YNL248C, strain rpa49, hits give low values) was 1.07. For the same compound, the normalized growth (locus YNL322C, strain KRE1 (second series), hits give low values) was 1.01, the normalized growth (locus YNR049C, strain mso1, hits give low values) was 1.01 and the normalized growth (locus YOR001W, strain rrp6, hits give low values) was 1.04. It also gave a normalized growth (locus YOR070C, strain gyp1, hits give low values) of 1, a normalized growth (locus YOR080W, strain dia2, hits give low values) of 1.02 and a normalized growth (locus YOR083W, strain WHI5, hits give low values) of 1.01. It also gave a normalized growth (locus YOR106W, strain vam3, hits give low values) of 1.01, a normalized growth (locus YOR265W, strain rbl2, hits give low values) of 1.02 and a normalized growth (locus YOR270C, strain vph1, hits give low values) of 1.07. It also gave a normalized growth (locus YOR290C, strain snf2, hits give low values) of 0.989, a normalized growth (locus YPL051W, strain arl3, hits give low values) of 1.03 and a normalized growth (locus YPL078C, strain atp4, hits give low values) of 1.01. It also gave a normalized growth (locus YPL106C, strain sse1, hits give low values) of 1.03 and a normalized growth (locus YPL240C, strain hsp82, hits give low values) of 1.02.
